In the library only some 4.5% were active in any assay of this set; here they are far more common.
hcDAF-12 act: H. contortus DAF-12 nuclear receptor activators, primary screen, cell-based, luminescence, HEK293, lit1-tk-luc reporter; HEK293 hcDAF-12 lit1-tk-luc reporter; 0% DMSO, 100% Δ7-dafachronic acid; activation, % at 6.8 µM; 370,000 tested, 1.4% active;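 active = activation above the mean of all tested compounds plus 3 SD, cut at about 5.5% in these data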;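 note: 100% = response to 3 µM Δ7-dafachronic acid high control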
DAX1 inh-1: DAX1 (NR0B1) inhibitors, primary screen, cell-based, HEK293, Gal4-DAX1, luciferase luminescence; 340,000 tested, 0.99% active; HEK293 Gal4-DAX1 luciferase reporter; Nuclear receptor subfamily 0 group B member 1 (Homo sapiens), P51843; AID 504766, 2011; inhibition, % at 6.75 µM;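 active = inhibition above the mean over all tested compounds plus 3 SD, cut at about 4.2% in these data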;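 note: 0% = DAX1-transfected cells with DMSO and 100% = empty-vector control cells with DMSO; inhibition shows as a rise in luminescence from relieved DAX1 repression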
FXN GAA850 act: FXN promoter activators, primary screen, cell-based, luciferase luminescence, HEK293 lucGAA850; HEK293 lucGAA850 FXN promoter luciferase reporter, 24 h; percent of 10 µM SAHA response; activation, % at 6 µM; 360,000 tested, 0.56% active; AID 540364, 2011;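 active = activation above the average of all compounds screened plus 3 SD, cutoff fixed separately per campaign, cut at about 7.5% in these data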;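 note: 0% = DMSO wells and 100% = 10 µM SAHA wells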
hgDAF-12 ag: H. glycines DAF-12 receptor agonists, primary screen, cell-based, luminescence, HEK293, GAL4 fusion, UAS-luciferase; Nuclear hormone receptor DAF-12 (Heterodera glycines), GAL4 fusion; HEK293 GAL4-hgDAF12 UAS-luciferase reporter, agonist luminescence; normalized to butyrate control; activation, % at 6.8 µM; 370,000 tested, 1.8% active; AID 687014, 2013;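 active = activation above a cutoff set at the mean of all screened compounds plus 3 SD, cut at about 10% in these data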;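 note: 0% = DMSO wells and 100% = sodium butyrate wells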
DAX1 inh-2: DAX1 (NR0B1) inhibitors on StAR promoter, primary screen, cell-based, luminescence, SF-1 (NR5A1), full-length DAX-1; HEK293T StAR-luciferase reporter, SF-1/DAX-1 repression relief; inhibition, % at 6.8 µM; 370,000 tested, 1.1% active;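 active = inhibition above the mean over all tested compounds plus 3 SD, cut at about 3.6% in these data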;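 note: 0% = DAX-1 cells with DMSO and 100% = cells lacking DAX-1 with DMSO; higher inhibition means more luminescence from relief of DAX-1 repression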
ssDAF12 agonist: S. stercoralis DAF-12 nuclear receptor activators, primary screen, cell-based, luminescence, HEK293, GRIP1 co-expression, lit1-tk-luc; activation, % at 6.8 µM; 370,000 tested, 1% active; HEK293 ssDAF-12/GRIP1 lit1-tk-luc reporter; % of 3 µM dafachronic acid response; AID 652126, 2013; Nuclear hormone receptor DAF-12 (Strongyloides stercoralis);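 active = activation above the mean over all tested compounds plus 3 SD, cut at about 0.9% in these data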;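 note: 0% = DMSO-only wells and 100% = 3 µM delta7-dafachronic acid wells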
LXRb hcDAF ctr: LXR agonists, Gal4 luciferase reporter, confirmation, counter-screen for hcDAF-12 agonist project, cell-based, luminescence, HEK293, H. contortus campaign. shares compounds with hcDAF-12 act. activation, % at 6.8 µM. AID 743027, 2013. 3,400 tested, under 10 active. HEK293 Gal4-LXR tk-luc reporter, 24 h; normalized: DMSO 0%, positive control 100%;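 active = mean percent activation of the reporter above a cutoff set as the average over tested compounds plus their standard deviation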
Target sequence (P55055 whole entry, looked up, the tested form may be a part): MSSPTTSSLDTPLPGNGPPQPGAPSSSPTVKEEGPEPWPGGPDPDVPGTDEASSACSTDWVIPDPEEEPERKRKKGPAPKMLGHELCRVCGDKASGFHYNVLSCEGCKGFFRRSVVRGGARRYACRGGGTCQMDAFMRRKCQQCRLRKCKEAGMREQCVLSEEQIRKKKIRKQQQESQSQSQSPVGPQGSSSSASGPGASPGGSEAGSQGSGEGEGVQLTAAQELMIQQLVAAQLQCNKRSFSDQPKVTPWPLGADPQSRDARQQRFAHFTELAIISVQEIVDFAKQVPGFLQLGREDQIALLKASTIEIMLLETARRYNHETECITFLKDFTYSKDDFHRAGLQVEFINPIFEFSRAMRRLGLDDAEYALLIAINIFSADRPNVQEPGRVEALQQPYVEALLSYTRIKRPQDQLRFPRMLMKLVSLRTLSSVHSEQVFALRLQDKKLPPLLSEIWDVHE
hcDAF12 conf: H. contortus DAF-12 receptor agonists, confirmation, cell-based, luminescence, HEK293, lit1-tk-luc, triplicate; shares compounds with hcDAF-12 act; HEK293 hcDAF-12 lit1-tk-luc reporter; % of Δ7-dafachronic acid response; activation, % at 6.8 µM; 3,400 tested, 61% active; AID 743032, 2013;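 active = mean activation across triplicate tests above the threshold derived from the earlier primary screen, cut at about 5.5% in these data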;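 note: 0% = DMSO only wells and 100% = 3 µM Δ7-dafachronic acid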
Numbers without * were called inactive; . = no result shown.

SMILES | hcDAF-12 act | DAX1 inh-1 | FXN GAA850 act | hgDAF-12 ag | DAX1 inh-2 | ssDAF12 agonist | LXRb hcDAF ctr | hcDAF12 conf
CCn1cc(Br)c(C(=O)Nc2ccc(OC)cc2)n1 | 0 | 0 | 1 | 1 | 1 | -1 | . | .
Cc1cccc(N2C(=O)CC(SC(=Nc3ccccc3)Nc3ccccc3)C2=O)c1 (stereo not given) | 1 | 1 | -8 | -1 | 0 | -1 | . | .
COc1ccc(S(=O)(=O)N2CCCCC2)cc1NC(=O)Cc1c[nH]c2ccccc12 | 0 | -2 | 4 | 1 | -1 | -1 | . | .
O=C(O)c1ccccc1C(=O)NC1CCCc2ccccc21 (stereo not given) | -1 | -1 | 1 | -1 | 0 | 0 | . | .
Cc1cnc(NC(=O)CSc2nnc(-c3ccccc3)o2)s1 | 8.4* | 6.4* | 3 | 7 | 3 | 0 | 1 | 5
COc1ccc(C(=O)Nc2ccc3c(c2)nc2n3CCSC2)cc1 | 1 | 0 | 3 | 9 | 2 | 0 | . | .
CC(C)(C)OC(=O)N/N=C/c1c[nH]c2ccccc12 | 11* | 0 | 5 | 12* | 1 | 1.4* | 0 | 6.6*
CSc1ccc(CNC(=O)Cc2ccc(NC(=O)C3=C(C)OCCS3)cc2)cc1 | 7.1* | -1 | -2 | 8 | -2 | 0 | 1 | 6.5*
Cc1occc1C(=O)N/N=C/c1ccc(N(C)C)cc1 | 7.3* | -2 | 2 | 9 | 3 | 0 | 1 | 7.2*
Cn1ccsc1=NC(=O)c1ccccc1F | -1 | 0 | 2 | 5 | 0 | -1 | . | .
Nc1nccc(-c2ccc(-n3cccc3)cc2)n1 | 5 | 0 | 3 | 6 | 1 | 0 | . | .
O=C(N/N=C/c1c[nH]c2ccccc12)c1ccc(Br)cc1 | 7.3* | -1 | 3 | 3 | 0 | 1.1* | 0 | 5
NC(=O)c1ccc(NC(=O)Nc2ccc3c(c2)OCO3)cc1 | 2 | 0 | 5 | 7 | -1 | 0 | . | .
Cc1ccccc1OCC(=O)NCCCNC(=O)c1ccncc1 | -1 | 2 | 2 | 2 | 0 | -1 | . | .
S=C1NC2(CCCC2)Nc2ccccc21 | 6.7* | 2 | 3 | 3 | 0 | 0 | 0 | 5
Cn1cccc1/C=C1\CCc2ccccc2C1=O | 10* | -4 | -2 | 10 | 3 | 0 | 1 | 11*
Cc1occc1C(=O)N/N=C/C(Br)=C\c1ccccc1 | 8.8* | 4 | 4 | 11* | 2 | 1 | 2 | 4
CC(CCN1CCC(C(O)(c2ccccc2)c2ccccc2)CC1)Oc1cccc(F)c1 (stereo not given) | 11* | . | . | 1 | 0 | 0 | 0 | 2

Source: PubChem BioAssay (The Scripps Research Institute Molecular Screening Center)
